About 8,800 targets were measured; listed, in parts, are those with a hit and a random draw of the rest. About 0.5% of all pairs of compound and target were hits. Unmarked numbers belong to inactive results.
Assays:
Assay in all cases: log2 fold change, soluble protein after heating vs DMSO (PISA); higher = thermal stabilisation; K562 lysate, 10 uM; active = over 0.2 and 3.5 SD of the protein, either way, in both replicates (recomputed)
[1] = compound: NCC(=O)Nc1ccc(-n2nc(C(F)(F)F)cc2-c2ccc3c(ccc4ccccc43)c2)cc1
Outline: (§1)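 K562 pellets were dounce-homogenised in PBS pH 7.4 containing 1 mM MgCl2, and the crude extract, at 1 mg/mL protein, was exposed to 10 μM compound for 30 min. Aliquots were heated for 3 min across 48°C-58°C, pooled, brought to 0.5% NP-40 at 4°C and spun at 21,000xg for 90 min, with the supernatant taken as soluble protein. TMTpro 16plex LC-MS/MS with equalised channel sums quantified that protein. Values are log-two fold changes in thermal stability relative to solvent controls, taken from duplicates.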

[2] = compound: O=C(CCCCCCC(=O)Nc1ccccc1)NO [vorinostat]
Outline: as §1

[3] = compound: O=C(O)c1ccc2c(c1)nc(Nc1cccc(Cl)c1)c1ccncc12 [silmitasertib]
Outline: as §1

[4] = compound: O=C1NC(=O)C(c2cnc3ccccn23)=C1c1cn2c3c(cc(F)cc13)CN(C(=O)N1CCCCC1)CC2
Outline: as §1

[5] = compound: c1cn2cc(-c3ccc4cn[nH]c4c3)nc(Nc3ccc(N4CCOCC4)cc3)c2n1 [entospletinib]
Outline: as §1

Chain of UniProt Q8IZ21 (Q8IZ21 whole entry, looked up): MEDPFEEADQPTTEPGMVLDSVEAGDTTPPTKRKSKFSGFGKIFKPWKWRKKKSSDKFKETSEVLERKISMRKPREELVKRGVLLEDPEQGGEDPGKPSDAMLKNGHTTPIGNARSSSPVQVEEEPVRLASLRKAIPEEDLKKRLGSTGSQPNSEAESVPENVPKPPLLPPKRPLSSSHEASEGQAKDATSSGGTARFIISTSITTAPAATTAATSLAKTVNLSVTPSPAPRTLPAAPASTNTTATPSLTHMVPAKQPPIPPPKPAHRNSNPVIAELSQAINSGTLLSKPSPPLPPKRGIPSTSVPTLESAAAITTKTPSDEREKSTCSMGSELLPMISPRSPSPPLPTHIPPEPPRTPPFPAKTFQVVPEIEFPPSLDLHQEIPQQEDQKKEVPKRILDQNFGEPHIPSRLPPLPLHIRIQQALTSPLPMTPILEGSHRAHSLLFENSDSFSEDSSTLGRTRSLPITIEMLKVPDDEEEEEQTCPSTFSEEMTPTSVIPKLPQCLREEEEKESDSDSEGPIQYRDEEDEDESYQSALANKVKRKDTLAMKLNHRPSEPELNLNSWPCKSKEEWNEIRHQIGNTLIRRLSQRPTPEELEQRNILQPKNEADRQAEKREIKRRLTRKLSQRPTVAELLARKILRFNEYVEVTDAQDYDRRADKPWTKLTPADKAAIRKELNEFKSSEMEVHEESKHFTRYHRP
Chain of UniProt Q6EEV4 (Q6EEV4 whole entry, looked up): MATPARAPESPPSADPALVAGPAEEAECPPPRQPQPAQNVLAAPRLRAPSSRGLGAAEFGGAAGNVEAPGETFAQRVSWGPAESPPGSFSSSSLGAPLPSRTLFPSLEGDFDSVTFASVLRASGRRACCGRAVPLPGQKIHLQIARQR
Chain of UniProt Q15004 (Q15004 whole entry, looked up): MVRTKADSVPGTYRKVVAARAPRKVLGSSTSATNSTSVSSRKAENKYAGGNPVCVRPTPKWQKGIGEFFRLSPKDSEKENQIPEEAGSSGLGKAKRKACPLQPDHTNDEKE
Chain of UniProt O15067 (O15067 whole entry, looked up): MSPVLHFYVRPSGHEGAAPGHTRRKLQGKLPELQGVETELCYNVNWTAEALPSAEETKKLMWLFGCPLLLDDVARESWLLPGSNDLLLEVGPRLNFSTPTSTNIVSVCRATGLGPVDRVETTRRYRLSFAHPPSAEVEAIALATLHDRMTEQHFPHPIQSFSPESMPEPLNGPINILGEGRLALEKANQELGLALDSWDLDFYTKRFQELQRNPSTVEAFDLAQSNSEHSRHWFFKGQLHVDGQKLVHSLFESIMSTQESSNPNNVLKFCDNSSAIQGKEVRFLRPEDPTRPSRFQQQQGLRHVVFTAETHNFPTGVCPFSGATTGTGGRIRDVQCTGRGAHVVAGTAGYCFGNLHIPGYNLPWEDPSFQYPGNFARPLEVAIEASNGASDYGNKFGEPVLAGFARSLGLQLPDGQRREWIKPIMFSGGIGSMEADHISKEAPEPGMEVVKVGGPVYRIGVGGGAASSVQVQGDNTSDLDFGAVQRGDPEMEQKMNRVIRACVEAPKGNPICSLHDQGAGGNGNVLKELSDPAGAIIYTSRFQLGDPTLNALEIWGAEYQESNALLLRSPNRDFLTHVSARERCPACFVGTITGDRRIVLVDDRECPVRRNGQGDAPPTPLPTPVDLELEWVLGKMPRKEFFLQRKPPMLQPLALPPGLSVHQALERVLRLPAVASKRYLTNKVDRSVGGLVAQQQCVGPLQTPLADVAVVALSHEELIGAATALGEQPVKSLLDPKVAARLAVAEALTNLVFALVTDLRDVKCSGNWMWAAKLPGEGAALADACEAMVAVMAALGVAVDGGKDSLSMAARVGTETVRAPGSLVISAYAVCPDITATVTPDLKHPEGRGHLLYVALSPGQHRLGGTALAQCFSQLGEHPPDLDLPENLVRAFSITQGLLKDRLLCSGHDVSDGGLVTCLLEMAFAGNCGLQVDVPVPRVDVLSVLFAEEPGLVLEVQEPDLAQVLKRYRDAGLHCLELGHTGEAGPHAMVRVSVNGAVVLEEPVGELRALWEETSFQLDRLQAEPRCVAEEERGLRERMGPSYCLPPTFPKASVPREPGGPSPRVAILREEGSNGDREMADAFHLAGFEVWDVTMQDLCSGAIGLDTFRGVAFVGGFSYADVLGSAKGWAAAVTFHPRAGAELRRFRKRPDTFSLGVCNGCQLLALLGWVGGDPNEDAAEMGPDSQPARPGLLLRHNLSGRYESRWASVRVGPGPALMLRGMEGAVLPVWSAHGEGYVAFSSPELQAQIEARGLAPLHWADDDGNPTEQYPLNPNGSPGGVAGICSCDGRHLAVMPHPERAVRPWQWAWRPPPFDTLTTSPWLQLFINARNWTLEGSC
Chain of UniProt Q8TCG2 (Q8TCG2 whole entry, looked up): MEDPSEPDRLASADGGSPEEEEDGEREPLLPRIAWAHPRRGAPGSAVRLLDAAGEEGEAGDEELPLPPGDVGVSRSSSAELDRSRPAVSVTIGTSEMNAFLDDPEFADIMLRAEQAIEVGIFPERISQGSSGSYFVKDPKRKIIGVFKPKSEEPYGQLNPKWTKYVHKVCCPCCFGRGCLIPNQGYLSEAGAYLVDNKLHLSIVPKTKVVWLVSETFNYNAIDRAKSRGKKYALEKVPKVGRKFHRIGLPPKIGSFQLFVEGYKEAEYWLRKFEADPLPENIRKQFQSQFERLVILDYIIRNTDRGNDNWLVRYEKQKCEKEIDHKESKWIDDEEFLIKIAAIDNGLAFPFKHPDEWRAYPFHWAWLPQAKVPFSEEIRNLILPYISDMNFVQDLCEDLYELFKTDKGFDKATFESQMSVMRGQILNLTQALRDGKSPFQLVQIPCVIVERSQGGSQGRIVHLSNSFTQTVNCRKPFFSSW
Chain of UniProt Q9NR22 (Q9NR22 whole entry, looked up): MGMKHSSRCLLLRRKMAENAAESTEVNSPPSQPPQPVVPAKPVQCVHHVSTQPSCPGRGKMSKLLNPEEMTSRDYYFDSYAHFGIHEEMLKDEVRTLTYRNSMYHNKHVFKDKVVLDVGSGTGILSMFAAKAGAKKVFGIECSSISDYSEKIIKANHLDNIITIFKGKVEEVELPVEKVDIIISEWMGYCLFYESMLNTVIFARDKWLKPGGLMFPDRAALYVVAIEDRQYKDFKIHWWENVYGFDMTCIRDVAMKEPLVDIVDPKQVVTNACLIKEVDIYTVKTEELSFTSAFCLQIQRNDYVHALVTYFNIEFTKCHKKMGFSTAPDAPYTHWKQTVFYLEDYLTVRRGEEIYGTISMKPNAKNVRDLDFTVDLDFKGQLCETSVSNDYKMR
Chain of UniProt O00764 (O00764 whole entry, looked up): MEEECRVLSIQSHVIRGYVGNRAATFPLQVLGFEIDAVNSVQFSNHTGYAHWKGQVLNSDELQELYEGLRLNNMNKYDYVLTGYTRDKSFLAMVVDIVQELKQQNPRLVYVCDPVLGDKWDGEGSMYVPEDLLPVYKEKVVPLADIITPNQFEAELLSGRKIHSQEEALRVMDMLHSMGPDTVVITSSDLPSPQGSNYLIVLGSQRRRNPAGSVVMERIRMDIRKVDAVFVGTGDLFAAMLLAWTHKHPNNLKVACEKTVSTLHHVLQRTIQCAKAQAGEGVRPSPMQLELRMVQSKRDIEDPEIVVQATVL
Chain of UniProt Q03393 (Q03393 whole entry, looked up): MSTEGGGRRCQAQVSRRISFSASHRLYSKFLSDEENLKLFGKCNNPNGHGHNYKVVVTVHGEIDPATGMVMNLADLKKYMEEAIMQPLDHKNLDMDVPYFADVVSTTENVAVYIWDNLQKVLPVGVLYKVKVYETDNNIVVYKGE
Chain of UniProt P0C869 (P0C869 whole entry, looked up): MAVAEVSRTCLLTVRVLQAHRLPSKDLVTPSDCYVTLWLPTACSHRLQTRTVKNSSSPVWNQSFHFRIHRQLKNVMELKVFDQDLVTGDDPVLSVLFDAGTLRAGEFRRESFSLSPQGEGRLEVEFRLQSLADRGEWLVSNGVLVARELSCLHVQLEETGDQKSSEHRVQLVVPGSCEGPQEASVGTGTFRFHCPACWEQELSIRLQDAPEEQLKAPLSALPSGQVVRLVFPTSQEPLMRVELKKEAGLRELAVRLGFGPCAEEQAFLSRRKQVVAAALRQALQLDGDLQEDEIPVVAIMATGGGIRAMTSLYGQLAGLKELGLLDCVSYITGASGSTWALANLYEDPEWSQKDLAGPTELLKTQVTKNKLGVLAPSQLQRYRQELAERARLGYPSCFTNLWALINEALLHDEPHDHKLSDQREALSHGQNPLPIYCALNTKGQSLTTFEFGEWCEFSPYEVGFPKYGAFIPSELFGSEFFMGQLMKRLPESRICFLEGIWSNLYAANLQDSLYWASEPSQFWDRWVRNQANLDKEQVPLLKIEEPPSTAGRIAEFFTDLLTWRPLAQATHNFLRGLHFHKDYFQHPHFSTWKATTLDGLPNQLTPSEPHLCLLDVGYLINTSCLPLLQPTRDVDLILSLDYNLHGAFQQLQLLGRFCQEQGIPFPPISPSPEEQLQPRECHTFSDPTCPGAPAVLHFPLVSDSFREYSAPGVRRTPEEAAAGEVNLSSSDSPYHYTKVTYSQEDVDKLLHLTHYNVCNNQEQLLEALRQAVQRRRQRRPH
Chain of UniProt P31323 (P31323 whole entry, looked up): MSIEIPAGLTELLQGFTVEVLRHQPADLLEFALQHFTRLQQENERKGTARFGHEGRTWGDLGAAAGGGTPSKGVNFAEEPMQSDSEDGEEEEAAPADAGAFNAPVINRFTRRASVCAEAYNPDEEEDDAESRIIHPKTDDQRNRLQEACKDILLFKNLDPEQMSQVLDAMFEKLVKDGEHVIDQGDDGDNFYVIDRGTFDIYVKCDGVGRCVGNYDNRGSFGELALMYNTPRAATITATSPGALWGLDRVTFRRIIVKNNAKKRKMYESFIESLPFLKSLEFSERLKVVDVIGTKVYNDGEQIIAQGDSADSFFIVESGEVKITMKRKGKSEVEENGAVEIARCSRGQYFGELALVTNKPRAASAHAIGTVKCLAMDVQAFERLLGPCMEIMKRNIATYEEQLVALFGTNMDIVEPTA
Chain of UniProt P07737 (P07737 whole entry, looked up): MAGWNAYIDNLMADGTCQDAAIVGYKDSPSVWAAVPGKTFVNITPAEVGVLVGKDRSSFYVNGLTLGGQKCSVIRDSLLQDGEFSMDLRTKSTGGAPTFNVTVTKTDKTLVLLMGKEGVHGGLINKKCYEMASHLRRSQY

Target | log2 fold change [1] | log2 fold change [2] | log2 fold change [3] | log2 fold change [4] | log2 fold change [5]
PPT2 isoform 3 (UniProt Q9UMR5) | 0.055 | 0.398 (active) | 0.034 | -0.018 | -0.006
PIAS2 (UniProt O75928) | 0.469 (active) | -0.334 (active) | -0.091 | -0.054 | 0.01
PREP (UniProt P48147) | 0.006 | -0.153 | 0.008 | -0.01 | 0.014
PCLAF (UniProt Q15004) | 0.022 | -0.29 (active) | -0.029 | -0.025 | 0.009
PRKD3 (UniProt O94806) | -0.116 | -0.182 | 0.224 | 0.076 | 0.013
PRKAR2B (UniProt P31323) | 0.014 | -0.093 | 0.009 | 0.025 | -0.055
PPP3CA isoform 2 (UniProt Q08209) | 0.006 | 0.042 | 0.014 | -0.025 | 0.066
PFN1 (UniProt P07737) | -0.006 | 0.083 | -0.004 | -0.014 | 0.006
PLA2G4B isoform 6 (UniProt P0C869) | -0.008 | 0.002 | -0.017 | 0.264 | 0.06
PI4K2B (UniProt Q8TCG2) | -0.038 | -0.054 | 0.041 | 0.011 | 0.014
PMPCA (UniProt Q10713) | 0.031 | 0.033 | -0.044 | 0.003 | -0.019
PRIM2 (UniProt P49643) | -0.008 | -0.296 (active) | 0.09 | 0 | 0.003
POLR2M (UniProt Q6EEV4) | 0.146 | -0.019 | -0.069 | 0.06 | -0.022
PTS (UniProt Q03393) | 0.053 | 0.006 | 0.009 | -0.151 | 0.032
POLR3E (UniProt Q9NVU0) | -0.017 | -0.263 (active) | -0.023 | 0.027 | -0.004
PDXK (UniProt O00764) | -0.005 | 0.073 | -0.008 | 0.026 | -0.009
PFAS (UniProt O15067) | 0.029 | -0.272 (active) | 0.022 | 0.031 | 0.016
PDAP1 (UniProt Q13442) | 0.014 | 0.118 | 0.005 | -0.004 | -0.027
PRMT8 (UniProt Q9NR22) | 0.067 | -0.157 | -0.018 | -0.017 | 0.002
PRKCB isoform 2 (UniProt P05771) | 0.046 | -0.145 | 0.012 | -0.164 | 0.004
PRKCSH (UniProt P14314) | 0.002 | 0.141 | -0.015 | -0.001 | 0.001
PRMT5 (UniProt O14744) | 0.012 | 0.013 | -0.037 | 0.001 | 0.013
PHACTR4 isoform 2 (UniProt Q8IZ21) | 0.025 | 0.014 | 0.01 | 0.009 | -0.024
PRRC2A (UniProt P48634) | 0.012 | 0.108 | -0.026 | -0.018 | -0.003

— the supplement of paper PMC10849652
